# Measured values taken from paper PMC7862700, “An all-to-all approach to the identification of sequence-specific readers for epigenetic DNA modifications on cytosine”.
# Tests used:
# Test in all cases: DAPPL (digital affinity profiling via proximity ligation, sequencing); 10 mM Tris-HCl pH 7.5, 50 mM NaCl, 1 mM DTT, 4% glycerol, room temperature, 30 min; GST-TFs on glutathione beads, 16-mer random dsDNA library, 0.1% formaldehyde crosslink after washing; high values mean tight binding
# FLI1 = target: T1, FLI1 (Homo sapiens, UniProt Q01543 1-452); details: protein: recombinant; tags: N-terminal GST; dsDNA, one strand shown
# T1 sequence: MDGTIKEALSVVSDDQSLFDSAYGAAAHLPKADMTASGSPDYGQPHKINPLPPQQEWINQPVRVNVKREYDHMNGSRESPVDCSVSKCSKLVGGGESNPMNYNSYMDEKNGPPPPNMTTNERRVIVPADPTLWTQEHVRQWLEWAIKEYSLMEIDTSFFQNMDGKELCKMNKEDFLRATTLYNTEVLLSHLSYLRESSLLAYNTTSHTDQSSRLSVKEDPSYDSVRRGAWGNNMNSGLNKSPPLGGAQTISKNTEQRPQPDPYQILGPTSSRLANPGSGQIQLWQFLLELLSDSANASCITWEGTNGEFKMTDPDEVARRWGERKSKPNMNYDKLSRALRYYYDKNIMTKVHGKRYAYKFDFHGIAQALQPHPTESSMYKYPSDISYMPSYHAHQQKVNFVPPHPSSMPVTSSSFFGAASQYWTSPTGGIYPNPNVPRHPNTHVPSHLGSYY
# Procedure, shortened: (§1)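 After expression in yeast as GST fusions, human transcription factors were bound to glutathione beads, DNA-barcoded and mixed with a tag-only sample. The pools were incubated with 200 nmole of a 16-mer random double-stranded DNA library in Tris/NaCl/DTT/glycerol buffer (30 min, room temperature), washed and crosslinked with 0.1% formaldehyde. Proximity ligation with BsaI/T4 ligase ran for 1 h at 37 °C, before PCR amplification and sequencing on an Illumina NextSeq500. Binding signal is a hexamer's read frequency for a factor divided by its frequency for the tag-only sample.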
# ELK1 = target: T2, ELK1 (Homo sapiens, UniProt P19419 1-428); details: protein: recombinant; tags: N-terminal GST; dsDNA, one strand shown
# T2 sequence: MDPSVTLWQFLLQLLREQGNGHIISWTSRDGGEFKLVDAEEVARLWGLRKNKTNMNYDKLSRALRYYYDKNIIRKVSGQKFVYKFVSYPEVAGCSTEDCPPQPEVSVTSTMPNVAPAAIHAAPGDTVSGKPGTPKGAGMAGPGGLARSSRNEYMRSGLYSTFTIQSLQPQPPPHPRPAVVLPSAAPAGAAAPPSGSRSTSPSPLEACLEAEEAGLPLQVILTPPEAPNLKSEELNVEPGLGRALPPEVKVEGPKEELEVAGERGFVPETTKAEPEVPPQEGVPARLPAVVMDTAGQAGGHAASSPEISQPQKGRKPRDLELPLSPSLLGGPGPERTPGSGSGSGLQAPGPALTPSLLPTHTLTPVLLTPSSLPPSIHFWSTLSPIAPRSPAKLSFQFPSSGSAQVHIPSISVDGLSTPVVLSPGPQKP
# Procedure, shortened: as §1
# GABPA = target: T3, GABPA (Homo sapiens, UniProt Q06546 1-454); details: protein: recombinant; tags: N-terminal GST; dsDNA, one strand shown
# T3 sequence: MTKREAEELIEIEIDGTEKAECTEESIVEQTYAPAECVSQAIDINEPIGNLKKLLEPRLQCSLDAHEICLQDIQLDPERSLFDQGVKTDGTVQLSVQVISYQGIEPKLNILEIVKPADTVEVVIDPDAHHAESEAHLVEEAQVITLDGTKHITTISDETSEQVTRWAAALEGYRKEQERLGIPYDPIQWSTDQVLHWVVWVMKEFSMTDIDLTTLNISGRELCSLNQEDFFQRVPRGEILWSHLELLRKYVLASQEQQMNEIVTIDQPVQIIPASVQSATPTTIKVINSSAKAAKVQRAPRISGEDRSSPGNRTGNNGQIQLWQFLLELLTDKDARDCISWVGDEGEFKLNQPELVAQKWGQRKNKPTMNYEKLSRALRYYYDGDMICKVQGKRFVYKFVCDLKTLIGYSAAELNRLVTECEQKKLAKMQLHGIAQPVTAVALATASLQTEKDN
# Procedure, shortened: as §1
# ERG = target: T4, ERG (Homo sapiens, UniProt P11308 1-479); details: protein: recombinant; tags: N-terminal GST; dsDNA, one strand shown
# T4 sequence: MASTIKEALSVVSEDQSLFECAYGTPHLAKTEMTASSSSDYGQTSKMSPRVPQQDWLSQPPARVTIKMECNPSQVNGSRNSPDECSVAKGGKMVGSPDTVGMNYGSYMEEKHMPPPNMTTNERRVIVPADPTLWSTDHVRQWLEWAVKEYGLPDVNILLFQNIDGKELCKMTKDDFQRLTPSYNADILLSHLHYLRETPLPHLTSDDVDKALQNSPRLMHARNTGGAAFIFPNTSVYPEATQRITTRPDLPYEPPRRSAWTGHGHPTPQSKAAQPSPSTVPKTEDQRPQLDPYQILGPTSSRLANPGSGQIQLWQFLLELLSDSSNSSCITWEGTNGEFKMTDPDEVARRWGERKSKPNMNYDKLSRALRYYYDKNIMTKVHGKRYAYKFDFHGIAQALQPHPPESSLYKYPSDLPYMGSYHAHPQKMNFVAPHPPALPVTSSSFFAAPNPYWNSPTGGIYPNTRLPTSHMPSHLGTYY
# Procedure, shortened: as §1
# ELF1 = ELF1 (Homo sapiens, UniProt P32519 1-619); details: protein: recombinant; tags: N-terminal GST; dsDNA, one strand shown
# Chain of ELF1 (P32519 whole entry): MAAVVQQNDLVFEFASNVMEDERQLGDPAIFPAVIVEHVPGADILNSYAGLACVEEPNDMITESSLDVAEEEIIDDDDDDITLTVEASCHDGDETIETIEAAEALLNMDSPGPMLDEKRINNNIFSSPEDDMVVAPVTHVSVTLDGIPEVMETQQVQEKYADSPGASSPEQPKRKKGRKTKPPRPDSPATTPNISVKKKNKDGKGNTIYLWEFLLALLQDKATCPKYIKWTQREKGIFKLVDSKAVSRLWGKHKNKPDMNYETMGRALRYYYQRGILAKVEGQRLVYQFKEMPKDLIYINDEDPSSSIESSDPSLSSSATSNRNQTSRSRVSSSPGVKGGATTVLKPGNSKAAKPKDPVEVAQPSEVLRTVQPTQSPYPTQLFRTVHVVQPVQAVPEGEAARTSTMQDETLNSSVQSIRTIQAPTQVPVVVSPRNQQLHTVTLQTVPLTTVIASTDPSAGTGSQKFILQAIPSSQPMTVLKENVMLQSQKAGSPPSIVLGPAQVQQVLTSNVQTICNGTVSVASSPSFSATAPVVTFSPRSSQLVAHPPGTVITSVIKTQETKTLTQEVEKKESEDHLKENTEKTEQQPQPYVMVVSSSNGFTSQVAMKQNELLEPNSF
# Procedure, shortened: as §1
# EHF = target: T5, EHF (Homo sapiens, UniProt Q9NZC4 1-300); details: protein: recombinant; tags: N-terminal GST; dsDNA, one strand shown
# T5 sequence: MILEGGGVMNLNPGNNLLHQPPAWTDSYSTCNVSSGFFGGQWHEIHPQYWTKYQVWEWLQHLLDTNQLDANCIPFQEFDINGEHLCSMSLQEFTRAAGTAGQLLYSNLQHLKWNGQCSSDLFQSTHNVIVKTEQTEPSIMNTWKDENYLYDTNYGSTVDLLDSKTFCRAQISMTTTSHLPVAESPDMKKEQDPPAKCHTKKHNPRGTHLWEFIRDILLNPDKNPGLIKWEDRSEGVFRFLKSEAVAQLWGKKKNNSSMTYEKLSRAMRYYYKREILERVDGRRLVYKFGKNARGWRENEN
# Procedure, shortened: as §1
# SPI1 = SPI1 (Homo sapiens, UniProt P17947 1-270); details: protein: recombinant; tags: N-terminal GST; dsDNA, one strand shown
# Procedure, shortened: as §1
# SPIB = SPIB (Homo sapiens, UniProt Q01892 1-262); details: protein: recombinant; tags: N-terminal GST; dsDNA, one strand shown
# Chain of SPIB (Q01892 whole entry): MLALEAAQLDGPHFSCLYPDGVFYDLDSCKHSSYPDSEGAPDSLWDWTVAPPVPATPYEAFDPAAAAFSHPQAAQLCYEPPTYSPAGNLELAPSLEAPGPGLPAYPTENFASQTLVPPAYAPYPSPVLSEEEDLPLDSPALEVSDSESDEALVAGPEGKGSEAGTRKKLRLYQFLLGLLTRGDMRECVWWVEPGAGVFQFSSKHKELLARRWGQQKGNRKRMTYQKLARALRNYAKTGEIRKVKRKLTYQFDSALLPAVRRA
# Procedure, shortened: as §1
# ELK3 = target: T6, ELK3 (Homo sapiens, UniProt P41970 1-407); details: protein: recombinant; tags: N-terminal GST; dsDNA, one strand shown
# T6 sequence: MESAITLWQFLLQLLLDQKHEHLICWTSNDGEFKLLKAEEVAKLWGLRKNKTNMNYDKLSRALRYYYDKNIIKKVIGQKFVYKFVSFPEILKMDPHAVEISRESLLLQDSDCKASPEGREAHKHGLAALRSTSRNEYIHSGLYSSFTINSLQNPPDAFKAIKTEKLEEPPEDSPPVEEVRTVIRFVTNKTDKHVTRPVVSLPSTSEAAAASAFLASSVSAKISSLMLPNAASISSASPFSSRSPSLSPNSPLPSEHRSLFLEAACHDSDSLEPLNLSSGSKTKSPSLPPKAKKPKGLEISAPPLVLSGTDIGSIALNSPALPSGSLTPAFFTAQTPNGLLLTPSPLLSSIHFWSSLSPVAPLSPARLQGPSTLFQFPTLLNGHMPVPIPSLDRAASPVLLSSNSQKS
# Procedure, shortened: as §1
# FEV = target: T7, FEV (Homo sapiens, UniProt Q99581 1-238); details: protein: recombinant; tags: N-terminal GST; dsDNA, one strand shown
# T7 sequence: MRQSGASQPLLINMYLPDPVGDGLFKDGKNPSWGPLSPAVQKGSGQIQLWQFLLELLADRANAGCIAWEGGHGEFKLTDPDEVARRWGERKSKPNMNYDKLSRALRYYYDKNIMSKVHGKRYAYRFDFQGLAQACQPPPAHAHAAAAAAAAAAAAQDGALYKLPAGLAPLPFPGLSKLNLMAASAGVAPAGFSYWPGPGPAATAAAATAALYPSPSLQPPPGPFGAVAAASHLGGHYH
# Procedure, shortened: as §1
# ETV5 = ETV5 (Homo sapiens, UniProt P41161 1-510); details: protein: recombinant; tags: N-terminal GST; dsDNA, one strand shown
# Chain of ETV5 (P41161 whole entry): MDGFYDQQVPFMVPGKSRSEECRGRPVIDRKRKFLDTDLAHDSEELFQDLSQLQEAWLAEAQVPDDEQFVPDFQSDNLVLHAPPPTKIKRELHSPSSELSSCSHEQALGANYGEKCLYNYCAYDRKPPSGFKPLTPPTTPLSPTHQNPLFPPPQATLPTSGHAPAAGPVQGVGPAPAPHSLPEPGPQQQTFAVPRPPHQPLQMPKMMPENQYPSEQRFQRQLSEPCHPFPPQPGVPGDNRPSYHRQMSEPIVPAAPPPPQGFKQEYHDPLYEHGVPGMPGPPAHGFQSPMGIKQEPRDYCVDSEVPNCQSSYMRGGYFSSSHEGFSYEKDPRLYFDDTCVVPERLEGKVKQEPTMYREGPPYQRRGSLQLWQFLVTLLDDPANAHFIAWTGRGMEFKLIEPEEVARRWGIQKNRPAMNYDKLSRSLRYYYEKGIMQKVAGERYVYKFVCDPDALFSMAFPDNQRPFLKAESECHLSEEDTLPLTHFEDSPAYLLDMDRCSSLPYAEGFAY
# Procedure, shortened: as §1
# HSF1 = HSF1 (Homo sapiens, UniProt Q00613 1-529); details: protein: recombinant; tags: N-terminal GST; chain copies: 3; dsDNA, one strand shown
# Chain of HSF1 (Q00613 whole entry): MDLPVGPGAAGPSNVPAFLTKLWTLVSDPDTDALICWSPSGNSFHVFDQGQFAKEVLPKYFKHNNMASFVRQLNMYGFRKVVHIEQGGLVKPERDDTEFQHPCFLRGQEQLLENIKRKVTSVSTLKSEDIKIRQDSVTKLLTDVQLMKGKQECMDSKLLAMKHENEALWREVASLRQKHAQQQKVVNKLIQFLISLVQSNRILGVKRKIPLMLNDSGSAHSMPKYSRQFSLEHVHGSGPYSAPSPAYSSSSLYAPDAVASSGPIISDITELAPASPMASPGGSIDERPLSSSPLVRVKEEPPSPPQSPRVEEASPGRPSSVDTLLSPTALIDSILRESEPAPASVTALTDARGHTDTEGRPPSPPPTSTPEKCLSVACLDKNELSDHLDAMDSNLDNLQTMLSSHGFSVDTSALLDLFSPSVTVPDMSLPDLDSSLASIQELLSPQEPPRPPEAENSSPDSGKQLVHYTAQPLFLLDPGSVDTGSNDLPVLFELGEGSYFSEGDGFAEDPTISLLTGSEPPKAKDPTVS
# Procedure, shortened: as §1
# SPIC = target: T8, SPIC (Homo sapiens, UniProt Q8N5J4 1-248); details: protein: recombinant; tags: N-terminal GST; dsDNA, one strand shown
# T8 sequence: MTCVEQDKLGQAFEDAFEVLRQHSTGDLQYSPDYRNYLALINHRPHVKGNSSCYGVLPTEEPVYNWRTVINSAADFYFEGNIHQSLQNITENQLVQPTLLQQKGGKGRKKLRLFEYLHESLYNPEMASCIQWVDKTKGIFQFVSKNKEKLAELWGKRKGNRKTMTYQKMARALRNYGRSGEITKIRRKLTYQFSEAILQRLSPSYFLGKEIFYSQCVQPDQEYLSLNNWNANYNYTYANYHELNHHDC
# Procedure, shortened: as §1
# ELF4 = ELF4 (Homo sapiens, UniProt Q99607 1-663); details: protein: recombinant; tags: N-terminal GST; dsDNA, one strand shown
# Chain of ELF4 (Q99607 whole entry): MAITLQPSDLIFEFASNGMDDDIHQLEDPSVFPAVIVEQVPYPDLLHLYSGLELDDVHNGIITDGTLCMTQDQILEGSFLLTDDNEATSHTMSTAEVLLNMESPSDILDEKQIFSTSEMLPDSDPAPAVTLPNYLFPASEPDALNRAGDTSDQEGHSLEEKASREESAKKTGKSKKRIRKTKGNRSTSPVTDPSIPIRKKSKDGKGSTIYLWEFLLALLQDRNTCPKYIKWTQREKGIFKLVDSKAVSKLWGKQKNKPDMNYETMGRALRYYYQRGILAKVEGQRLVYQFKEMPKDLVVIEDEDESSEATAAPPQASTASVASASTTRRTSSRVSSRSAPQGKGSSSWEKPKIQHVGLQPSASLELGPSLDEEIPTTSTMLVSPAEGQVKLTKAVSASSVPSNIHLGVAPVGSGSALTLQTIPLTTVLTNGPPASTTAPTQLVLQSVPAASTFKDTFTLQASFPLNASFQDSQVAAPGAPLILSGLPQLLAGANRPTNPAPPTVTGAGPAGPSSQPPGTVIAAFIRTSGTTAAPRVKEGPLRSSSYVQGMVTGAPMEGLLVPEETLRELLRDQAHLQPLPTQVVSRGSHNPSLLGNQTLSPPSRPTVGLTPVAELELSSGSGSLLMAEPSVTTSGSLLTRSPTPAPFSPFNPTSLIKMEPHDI
# Procedure, shortened: as §1
# ELK4 = target: T9, ELK4 (Homo sapiens, UniProt P28324-2 1-405); details: protein: recombinant; tags: N-terminal GST; dsDNA, one strand shown
# T9 sequence: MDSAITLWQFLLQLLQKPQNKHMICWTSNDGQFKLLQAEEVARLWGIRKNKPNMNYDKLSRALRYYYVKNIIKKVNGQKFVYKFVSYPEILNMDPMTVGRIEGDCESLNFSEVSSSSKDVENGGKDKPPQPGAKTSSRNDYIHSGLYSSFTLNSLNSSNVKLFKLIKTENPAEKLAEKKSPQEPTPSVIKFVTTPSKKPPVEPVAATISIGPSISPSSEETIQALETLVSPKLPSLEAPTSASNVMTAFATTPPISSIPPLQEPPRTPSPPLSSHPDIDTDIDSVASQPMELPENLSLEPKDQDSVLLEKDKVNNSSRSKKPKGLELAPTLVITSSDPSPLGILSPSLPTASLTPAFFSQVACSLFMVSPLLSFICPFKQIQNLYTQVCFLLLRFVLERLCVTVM
# Procedure, shortened: as §1
# ETV2 = target: T10, ETV2 (Homo sapiens, UniProt O00321 1-342); details: protein: recombinant; tags: N-terminal GST; dsDNA, one strand shown
# T10 sequence: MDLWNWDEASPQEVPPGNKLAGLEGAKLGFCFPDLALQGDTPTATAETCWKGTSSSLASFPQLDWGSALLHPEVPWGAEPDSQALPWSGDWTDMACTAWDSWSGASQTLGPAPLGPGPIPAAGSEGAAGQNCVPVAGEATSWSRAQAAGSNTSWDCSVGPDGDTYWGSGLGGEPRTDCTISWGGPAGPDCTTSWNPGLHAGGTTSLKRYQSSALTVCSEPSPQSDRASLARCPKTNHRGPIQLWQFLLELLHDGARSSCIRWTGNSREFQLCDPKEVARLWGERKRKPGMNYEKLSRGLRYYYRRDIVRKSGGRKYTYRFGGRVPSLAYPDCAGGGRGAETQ
# Procedure, shortened: as §1
# ELF3 = target: T11, ELF3 (Homo sapiens, UniProt P78545 1-371); details: protein: recombinant; tags: N-terminal GST; dsDNA, one strand shown
# T11 sequence: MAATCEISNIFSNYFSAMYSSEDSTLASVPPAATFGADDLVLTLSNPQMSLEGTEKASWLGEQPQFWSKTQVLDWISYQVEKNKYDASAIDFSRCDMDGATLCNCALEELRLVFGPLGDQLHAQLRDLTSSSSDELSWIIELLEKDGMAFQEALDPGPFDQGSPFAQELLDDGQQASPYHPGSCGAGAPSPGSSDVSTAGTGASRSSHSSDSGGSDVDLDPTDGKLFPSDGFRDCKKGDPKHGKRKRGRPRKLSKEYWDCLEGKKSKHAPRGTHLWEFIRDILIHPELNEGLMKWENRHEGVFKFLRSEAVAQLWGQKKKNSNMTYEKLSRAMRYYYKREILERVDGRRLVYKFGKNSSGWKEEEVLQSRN
# Procedure, shortened: as §1
# CRX = CRX (Homo sapiens, UniProt O43186 1-299); details: protein: recombinant; tags: N-terminal GST; dsDNA, one strand shown
# Chain of CRX (O43186 whole entry): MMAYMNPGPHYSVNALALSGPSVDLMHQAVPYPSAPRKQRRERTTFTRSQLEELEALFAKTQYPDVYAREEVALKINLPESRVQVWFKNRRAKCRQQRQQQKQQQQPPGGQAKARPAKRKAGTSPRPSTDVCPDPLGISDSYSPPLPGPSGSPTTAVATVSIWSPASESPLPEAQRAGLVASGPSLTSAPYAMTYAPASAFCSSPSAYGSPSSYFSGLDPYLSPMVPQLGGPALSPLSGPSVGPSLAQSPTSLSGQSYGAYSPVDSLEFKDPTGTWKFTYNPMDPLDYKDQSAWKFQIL
# Procedure, shortened: as §1
# ETV1 = ETV1 (Homo sapiens, UniProt P50549 1-477); details: protein: recombinant; tags: N-terminal GST; dsDNA, one strand shown
# Chain of ETV1 (P50549 whole entry): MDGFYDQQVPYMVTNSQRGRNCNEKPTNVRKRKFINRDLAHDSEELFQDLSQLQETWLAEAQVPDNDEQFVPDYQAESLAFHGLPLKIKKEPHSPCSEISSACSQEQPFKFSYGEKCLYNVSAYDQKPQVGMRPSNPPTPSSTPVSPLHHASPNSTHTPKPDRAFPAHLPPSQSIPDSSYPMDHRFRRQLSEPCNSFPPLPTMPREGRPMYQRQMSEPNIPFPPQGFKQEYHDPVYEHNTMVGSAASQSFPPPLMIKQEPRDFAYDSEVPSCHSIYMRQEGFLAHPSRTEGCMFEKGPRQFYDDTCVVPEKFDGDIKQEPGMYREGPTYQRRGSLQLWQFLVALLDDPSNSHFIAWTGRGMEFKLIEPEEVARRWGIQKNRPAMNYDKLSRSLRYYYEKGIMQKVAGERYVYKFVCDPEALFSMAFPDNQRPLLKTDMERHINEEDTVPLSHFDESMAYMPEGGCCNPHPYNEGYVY
# Procedure, shortened: as §1
sequence,measurement,setting,value
ATGAAC,binding signal,FLI1,"1.31 fold enrichment (6-mer frequency, TF over GST control)"
same,binding signal,ELK1,"1.28 fold enrichment (6-mer frequency, TF over GST control)"
same,binding signal,GABPA,"1.27 fold enrichment (6-mer frequency, TF over GST control)"
same,binding signal,ERG,"1.19 fold enrichment (6-mer frequency, TF over GST control)"
same,binding signal,ELF1,"1.27 fold enrichment (6-mer frequency, TF over GST control)"
same,binding signal,EHF,"1.32 fold enrichment (6-mer frequency, TF over GST control)"
same,binding signal,SPI1,"1.21 fold enrichment (6-mer frequency, TF over GST control)"
same,binding signal,SPIB,"1.27 fold enrichment (6-mer frequency, TF over GST control)"
same,binding signal,ELK3,"1.44 fold enrichment (6-mer frequency, TF over GST control)"
same,binding signal,FEV,"1.26 fold enrichment (6-mer frequency, TF over GST control)"
same,binding signal,ETV5,"1.29 fold enrichment (6-mer frequency, TF over GST control)"
same,binding signal,HSF1,"1.21 fold enrichment (6-mer frequency, TF over GST control)"
same,binding signal,SPIC,"1.39 fold enrichment (6-mer frequency, TF over GST control)"
same,binding signal,ELF4,"1.36 fold enrichment (6-mer frequency, TF over GST control)"
same,binding signal,ELK4,"1.31 fold enrichment (6-mer frequency, TF over GST control)"
same,binding signal,ETV2,"1.11 fold enrichment (6-mer frequency, TF over GST control)"
same,binding signal,ELF3,"1.38 fold enrichment (6-mer frequency, TF over GST control)"
same,binding signal,CRX,"1.13 fold enrichment (6-mer frequency, TF over GST control)"
same,binding signal,ETV1,"1.38 fold enrichment (6-mer frequency, TF over GST control)"
